Several values for one entry are separate records, joined by “and”; a condition that tells them apart may be missing. Equal entries are not always repeated. The campaign covered roughly 16,000 compounds. About 2,600 (16%) were called active. Another 20% or so got no clear call; they are omitted. Calls come from the whole dose curve; as a rule, active = well fitted curve in the direction sought with a large enough effect; inconclusive = small, poorly fitted or top-dose-only effect, or effect the other way; inactive = no such curve, though single readings can be large or run the other way. Shown is part of a subset that was picked to be rich in actives. Some compounds were tested as several samples or in several runs, with calls that do not always agree.
molecular target: Cytochrome P450 2D6 (Homo sapiens) (UniProt P10635); assay: Cytochrome panel assay with activity outcomes; conditions: recombinant CYP, pro-luciferin dealkylation, luminescence, p450-cyp2d6; series mostly up to 57.1 µM
% is set by controls: 0 for no effect and ±100 for the full control effect.

Cytochrome P450 2D6 (Homo sapiens), sequence (P10635 whole entry, looked up): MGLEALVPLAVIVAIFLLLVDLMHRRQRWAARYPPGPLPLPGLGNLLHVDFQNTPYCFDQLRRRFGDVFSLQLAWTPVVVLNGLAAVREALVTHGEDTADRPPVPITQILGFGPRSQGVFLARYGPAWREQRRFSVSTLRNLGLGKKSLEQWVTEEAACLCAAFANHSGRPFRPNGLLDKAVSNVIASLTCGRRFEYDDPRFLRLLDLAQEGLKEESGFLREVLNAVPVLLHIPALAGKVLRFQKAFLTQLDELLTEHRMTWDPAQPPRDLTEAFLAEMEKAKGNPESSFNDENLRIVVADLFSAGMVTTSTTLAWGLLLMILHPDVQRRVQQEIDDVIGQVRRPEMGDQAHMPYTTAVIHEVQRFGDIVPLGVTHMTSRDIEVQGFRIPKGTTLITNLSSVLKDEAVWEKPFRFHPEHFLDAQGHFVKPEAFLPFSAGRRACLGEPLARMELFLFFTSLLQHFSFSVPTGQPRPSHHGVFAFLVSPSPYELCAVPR

Compound | AC50 | activity, negative = inhibition
CC[C@H](Oc1ccc(Cl)cc1)C(=O)OC1C[C@H]2CC[C@@H](C1)N2C (some centres not stated) | 0.00631 µM (active) | –
O[Si@](CCCN1CCCCC1)(c1ccc(F)cc1)C1CCCCC1 | 0.501 µM (active) | –
NS(=O)(=O)c1ccc(-c2ccc([As](=O)(O)O)cc2)cc1 | – | 16.2% [at 11.4 µM] (inactive)
C[C@H]1CC[C@]2(OC1)O[C@@H]1C[C@@H]3[C@@H]4CC[C@H]5C[C@@H](O)CC[C@]5(C)[C@@H]4CC(=O)[C@@]3(C)[C@H]1[C@@H]2C | – | 3.5% [at 25.6 µM] (inactive)
O=C(c1cc(=O)[nH]c2ccc(Br)cc12)N1CCC2(CC1)OCCO2 | inactive | –
CN(C)C(=O)Oc1cccc([N+](C)(C)C)c1 | – | -2.57% [at 25.6 µM] (inactive)
O=c1c(O)c(-c2ccc(O)c(O)c2)oc2cc(O)cc(O)c12 | inactive | –
O=c1c2ccccc2c2ccccc2c(=O)n1-c1cc2c3ccccc3ccc2c2ccccc12 | – | 2.85% [at 11.4 µM] (inactive)
CCCN(CCC)[C@H]1CCc2c(F)ccc(O)c2C1 | 631 nM (active) and 1.58 µM (active) | –
Cn1ccnc1 | inactive | –
COCCCNC(=S)NC1CC2CCCC(C1)N2Cc1cccs1 (configuration not stated) | 0.891 µM (active) | –
N/C(=N\N=C/c1ccc(-c2ccc(O)c(C(=O)O)c2)o1)N[N+](=O)[O-] | inactive | –
CCSCC[C@H](N)C(=O)O | – | 2.98% [at 11.4 µM] (inactive)
COc1ccc2c(c1)[C@]13CCCC[C@@H]1[C@H](C2)N(C)CC3 | 2.51 µM (active) | –
COC(=O)[C@@]1(Cc2ccc(F)cc2)[C@H]2c3cc(C(=O)N(C)C)[nH]c3C[C@H]2CN1C(=O)c1ccccc1 | inactive | –
O=C(O)c1ccccc1-c1c2cc(Br)c(=O)cc-2oc2[c]([Hg])c(O)c(Br)cc12 | inactive | –
CC[C@H](C)C(=O)O[C@@H]1[C@H](O)[C@@H]2[C@H](CN3C[C@@H](C)CC[C@@H]3[C@@]2(C)O)[C@@H]2C[C@@]34O[C@@]5(O)[C@@H](OC(=O)[C@](C)(O)CC)CC[C@@]3(C)[C@H]5[C@H](OC(C)=O)[C@@H](OC(C)=O)[C@H]4[C@]12O | inactive | –
O=C(O)C[O][Sb][O]CC(=O)O | – | 2.9% [at 11.4 µM] (inactive)
CC(C)[C@@]1(NC(=O)[C@@H]2C[C@H]3c4cccc5[nH]cc(c45)C[C@@H]3N(C)C2)O[C@]2(O)[C@H]3CCCN3C(=O)CN2C1=O | inactive | –

Compound | AC50 | activity, negative = inhibition
C1C[C@@H]2CN(CCCN3CCOCC3)[C@@H](C1)O2 | – | -5.61% [at 11.4 µM] (inactive)
CCN(CC)CCO[C@H]1CC[C@@]2(C)C(=CC[C@@H]3[C@H]2CC[C@]2(C)C(=O)CC[C@H]32)C1 | 0.0794 µM (active) | –
C=CCN1CC[C@@]23c4c5ccc(O)c4O[C@H]2/C(=N\N=C2/CC[C@@]4(O)[C@H]6Cc7ccc(O)c8c7[C@@]4(CCN6CC=C)[C@@H]2O8)CC[C@]3(O)[C@@H]1C5 | inactive | –
C[C@@H]1O[C@H](C[N+](C)(C)C)CS1 | inactive | –
O=C(Nc1ccccc1)N1CCC2(CC1)CCN(C(=O)Oc1ccccc1)CC2 | inactive | –
COc1c2c(cc3c1OCO3)CCN(C)C2 | 3.98 µM (active) | –
NNC(=O)c1ccc(O)cc1 | inactive | –
Cc1noc(C)c1C(=O)N1CCC2(CCCN(CC(C)C)C2)CC1 | 12.6 µM (active) | –
CC(=NCCN1CCOCC1)c1c(O)n(Cc2ccccc2)c(=O)[nH]c1=O | inactive | –
C[C@@]12CC[C@H]3[C@@H](CC=C4C[C@H](OS(=O)(=O)O)CC[C@]43C)[C@H]1CCC2=O | inactive | –
CC(C)(O)/C=C\C(=O)[C@](C)(O)[C@H]1[C@H](O)C[C@]2(C)[C@@H]3CC=C4[C@@H](C=C(O)C(=O)C4(C)C)[C@]3(C)C(=O)C[C@@]12C | – | -2.8% [at 11.4 µM] (inactive)
CC(C)(C)C(=O)CP(=O)(O)O | – | -2.59% [at 11.4 µM] (inactive)
NC(N)=Nc1ccc2[nH]c3c(c2c1)C[C@]1(O)[C@@H]2Cc4ccc(O)c5c4[C@]1(CCN2CC1CC1)[C@@H]3O5 | inactive | –
O=[N+]([O-])c1ccc(N2CCNCC2)cc1NCC1CCCO1 (configuration not stated) | inactive | –
COc1ccc2[nH]cc(C3=CCNCC3)c2c1 | inactive | –
C/C(O)=C(/C#N)C(=O)Nc1cc(Br)ccc1Br | inactive | –
Fc1ccc(CCNCc2ccc(Cl)c(Cl)c2)cc1 | 0.398 µM (active) | –
C[C@]12CCC3c4ccc(OCC(=O)O)cc4CCC3C1CCC2=O (some centres not stated) | – | 12.6% [at 11.4 µM] (inactive)
NC(=O)COc1c(F)cc(SCCNS(=O)(=O)c2ccccc2)cc1F | inactive | –

Compound | AC50 | activity, negative = inhibition
C[C@]12N[C@H](Cc3ccccc31)c1ccccc12 | inactive | –
CCN1C[C@]2(C)CC[C@H](O)[C@@]34[C@@H]5CC6[C@@H](OC)C[C@@](O)([C@@H]5[C@@H]6O)[C@H](C[C@@H]23)[C@H]14 | – | 3.42% [at 25.6 µM] (inactive)
COc1ccc2c(c1OC)C(=O)O[C@H]2[C@H]1c2cc3c(cc2CCN1C)OCO3 | inactive | –
CCOC(=O)c1ncn2c1[C@H]1CCCN1C(=O)c1cc(OC)ccc1-2 | inactive | –
NC(N)=NC(=O)c1nc(Cl)c(N)nc1N | inactive | –
Cc1sc2c(c1C)C(c1ccc(C(C)(C)C)cc1)=NCC(=O)N2CC(=O)Nc1nccs1 | inactive | –
NCC1(CC(=O)O)CCCCC1 | inactive | –
CCCN(CCC)[C@@H]1CCc2cccc(O)c2C1 | 3.16 µM (active) and inactive and 794 nM (active) | –
CS(=N)(=O)CC[C@H](N)P(=O)(O)O (some centres not stated) | – | -6.15% [at 11.4 µM] (inactive)
CCOC(=O)c1cncn1[C@H](C)c1ccccc1 | inactive | –
CN1C(=O)COc2c(C(=O)N[C@@H]3CN4CCC3CC4)cc(Cl)cc21 | inactive | –
C[C@H](N)Cc1c[nH]c2ccc(OCc3cccs3)cc12 | 0.794 µM (active) | –
CCN1CCC2(CC1)NC(CO)(CO)CO2 | inactive | –
O=C(Oc1ccccc1)N1CCC2(CCCN(Cc3nccs3)C2)CC1 | 5.01 µM (active) | –
COc1ccc(C(=O)OC2C[C@H]3CC[C@@H](C2)N3C)cc1OC (some centres not stated) | 1 µM (active) | –
CC(C(=O)c1c[nH]c2ccccc12)N1CCSCC1 (configuration not stated) | 6.31 µM (active) | –
C/C(=N\OC(=O)NC(C)C)c1sc(-c2ccccc2)nc1C | inactive | –
O=C(Oc1ccccc1)N1CCC[C@@]2(CCN(C(c3ccccc3)c3ccccc3)C2)C1 | 5.01 µM (active) | –
CN1[C@@H](CC(=O)c2ccccc2)CCC[C@@H]1C[C@@H](O)c1ccccc1 | 0.0794 µM (active) | –
